According to PubChem BioAssay AID434994 (NMMLSC, 2010):
The other results are listed elsewhere or left out. Values without a mark were called inactive. Active and inactive are the calls of the source.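 The calls were made as follows: active = superoxide signal below 65% of the plate average of sample wells; inactive = the rest.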

Experiment: retest of yeast aging ROS inhibitors – cherry picked compounds, confirmation (AID 434994);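 also: cells aged with compound for 7 days at 30 degrees C before staining; 100% equals mean DHE fluorescence of all compound wells on the plate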
Conditions: S. cerevisiae aging, superoxide DHE fluorescence; at 10 µM; hits give low values

Row | SMILES | superoxide response (% of plate)
1 | Cn1c(Nc2ccccc2)cc(=O)n(C)c1=O | 100%
2 | COc1cc(-c2nnn(CC(=O)NCc3ccccc3)n2)cc(OC)c1OC | 100%
3 | Cc1cc(C(F)F)n2nc(C(=O)Nc3ccc(S(=O)(=O)NC45CC6CC(CC(C6)C4)C5)cc3)nc2n1 | 111%
4 | O=C(CSCc1ccccc1)Nc1ccccc1 | 107%
5 | Cc1ccc(C23CC4CC(CC(C(=O)NCC(=O)O)(C4)C2)C3)cc1 | 106%
6 | CNC(=O)c1cccc2nc3ccccc3nc12 | 79.8%
7 | COc1ccc(CCNC(=O)c2ccccc2-c2ccccc2C(=O)O)cc1OC | 108%
8 | O=C(CN1CCN(c2ccccn2)CC1)Nc1ccc(Br)cc1 | 111%
9 | CC(C)NC(=O)/C(C#N)=C\c1ccc(N(C)C)c(Br)c1 | 88.1%
10 | O=C(CSc1ccc(-c2ccc(-n3cccn3)cc2)nn1)Nc1ccc([N+](=O)[O-])cc1 | 95.7%
11 | COc1ccc(NC(C)=O)cc1NC(=O)CN1CCN(c2ccccn2)CC1 | 103%
12 | COc1cccc(NC(=O)NCCN2CCCCC2)c1 | 101%
13 | COc1cc(NC(=O)CSc2ccc(-c3cccnc3)nn2)cc(OC)c1 | 123%
14 | Cc1ccc(-c2nn(C(C)(C)C)c3ncnc(N)c23)cc1 | 42.9% (active)
15 | CSc1ncc(Cl)c(C(=O)Nc2cc(C)ccc2C)n1 | 95.3%
16 | O=C(Nc1ccccc1N1CCCC1)c1ccc2ccccc2c1 | 95.3%
17 | CC1CCCN(S(=O)(=O)c2ccc(C(=O)Nc3nnc(-c4ccncc4)o3)cc2)C1 (configuration not stated) | 111%
18 | O=C(Nc1cccc(Cl)c1Cl)c1ccccc1NC(=O)C1CC=CCC1C(=O)O (configuration not stated) | 101%
19 | Cc1cc2oc(C(=O)Nc3c(C)n(C)n(-c4ccccc4)c3=O)c(C)c2cc1Cl | 93.5%
20 | CCN(CC)C(=O)CSc1nnc(-c2cccc(OC)c2)o1 | 113%
21 | Cc1ccc(-c2nnc(Nc3ccc(C(=O)N(C)C)cc3)c3ccccc23)cc1S(N)(=O)=O | 107%
22 | COC(=O)CNC(=O)c1ccc(OC2CCN(C(=O)C3CC3)CC2)cc1 | 103%
